Bioassay records from PubChem.
FBW7 activator = human FBW7 E3 ligase activation, primary screen; AlphaScreen FBW7–phospho-cyclin E peptide binding, activator screen; Q969H0; actives 0.13% (n = 650,000); normalized activity (activation), % at 26.1 µM; in the data active = normalized activity above about 1.9%;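 note: purified mutant Fbw7 with reduced substrate affinity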
TEAD-YAP block = TEAD-YAP interaction inhibition. HEK-TIYL cells, TEAD-Gal4/YAP UAS-luciferase luminescence. actives 1.4% (n = 640,000). inhibition, % at 9.12 µM; in the data active = inhibition above about 32%
GPR151 ag = activators of human GPR151. AID 1508602. actives 1% (n = 650,000). activation, % at 11.2 µM. Q8TDV0. PathHunter beta-arrestin GPR151 cells, luminescence; in the data active = activation above about 4.9%
Target sequence (Q8TDV0 whole entry, looked up): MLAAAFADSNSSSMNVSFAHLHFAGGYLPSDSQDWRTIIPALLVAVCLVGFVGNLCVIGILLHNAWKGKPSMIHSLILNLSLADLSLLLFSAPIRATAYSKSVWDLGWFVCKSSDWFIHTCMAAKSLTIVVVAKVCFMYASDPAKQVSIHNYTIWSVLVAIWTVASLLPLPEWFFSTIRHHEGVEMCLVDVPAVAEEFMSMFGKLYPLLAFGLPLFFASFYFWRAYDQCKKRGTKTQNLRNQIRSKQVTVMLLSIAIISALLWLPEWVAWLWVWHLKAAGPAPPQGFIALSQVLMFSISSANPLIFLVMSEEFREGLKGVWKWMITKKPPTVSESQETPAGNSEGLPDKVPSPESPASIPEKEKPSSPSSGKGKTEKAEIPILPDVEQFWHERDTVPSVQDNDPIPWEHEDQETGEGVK
MITF inh = inhibitors of human MITF. inhibition, % at 2.6 µM. O75030. AlphaScreen MITF homodimerization, bead proximity signal. actives 0.91% (n = 650,000); in the data active = inhibition above about 50%
MITF confirm = human MITF inhibition, confirmation | shares compounds with MITF inh | inhibition, % at 2.6 µM | actives 16% (n = 4,700) | AID 1259372 | AlphaScreen MITF homodimerization, biotin/His-MITF beads;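 active = inhibition above a cutoff derived from the DMSO control wells, cut at about 28% in these data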;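 note: inhibitors lower the bead chemiluminescence by keeping MITF from dimerizing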
AS interf DR = counter-screen: compounds optically interfering with AlphaScreen; shares compounds with MITF inh; AlphaScreen optical interference counterscreen, cell-free; IC50, µM; actives 6% (n = 480); call rule not given here
AlphaScreen intf2 = counter-screen: compounds optically interfering with AlphaScreen; actives 7.6% (n = 4,700); shares compounds with MITF inh; LysRS AlphaScreen counterscreen, signal interference, triplicate; AID 1259376; inhibition, % at 2.6 µM;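 active = inhibition above a cutoff derived from the DMSO control wells, cut at about 30% in these data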
Large screens that a line does not name were inactive (follow-up assays come after a bar, where shown). The list is not random: actives were taken first. Their share in the collection is about 3.4%.

c1ccc(Cc2nc3cnccn3c2NCc2ccc3c(c2)OCO3)cc1	MITF inh 67.7 | MITF confirm inactive | AlphaScreen intf2 inactive
C/C=C/c1ccc(OCCCCNCCN2CCOCC2)c(OC)c1	MITF inh 61.0 | MITF confirm inactive | AlphaScreen intf2 inactive
CC(NC(=O)C1(c2ccc(Cl)cc2)CC1)c1nc(-c2cccnc2)n[nH]1 (stereo unspecified)	none
Cc1ccc(NC2CC(=O)N(c3cccc(C(F)(F)F)c3)C2=O)cc1 (stereo unspecified)	none
COC(=O)C1=C(C)N(C)C(=O)NC1c1cccc(Oc2ccccc2)c1 (stereo unspecified)	none
CCOC(=O)c1[nH]c2c([N+](=O)[O-])cc(OC)cc2c1-c1ccccc1	none
COc1ccc(OC)c(CN2CCCC(C(=O)NN)C2)c1 (stereo unspecified)	none
NC(=O)c1cccc(-c2cccs2)c1	MITF inh 66 | MITF confirm 57 | AS interf DR inactive | AlphaScreen intf2 inactive
CCOC(=O)c1cnc2c(OC)cccc2c1NCC1CCCN1CC (stereo unspecified)	none
CCOc1ccc(CN2CCN(Cc3ccc(OC)c(OC)c3OC)CC2)cc1	MITF inh 65.7 | MITF confirm inactive | AlphaScreen intf2 inactive
O=C(Cc1cccs1)NCCCCCCNC(=O)Cc1cccs1	none
O=C(Nc1ccc(-c2cn3c4c(nnc3n2)CCCC4)cc1)c1cccnc1	none
Cc1cccc2nc(CN3CCN(c4ccc(F)cc4)CC3)cn12	MITF inh 72 | MITF confirm inactive | AlphaScreen intf2 inactive
CCCCCCOc1ccc(C(=O)O)cc1OC	none
COc1ccc(-c2cc(C(F)(F)F)n3ncc(C(=O)N4CCN(c5cccc(Cl)c5)CC4)c3n2)cc1OC	none
Cc1cc(NC(=O)C(C)NCc2cccs2)no1 (stereo unspecified)	MITF inh 54.2 | MITF confirm inactive | AlphaScreen intf2 inactive
Cc1ccc(C)c(NC(=O)CNCC(C)(C)CN(C)C)c1	MITF inh 74 | MITF confirm inactive | AlphaScreen intf2 inactive
COc1cc(CN2CCN(Cc3cccc(Br)c3)CC2)cc2c1OCO2	MITF inh 65 | MITF confirm inactive | AlphaScreen intf2 inactive
Cc1cccc(N2CCN(C(=O)/C=C\C(=O)O)CC2)c1C	MITF inh 69 | MITF confirm 54 | AS interf DR inactive | AlphaScreen intf2 inactive
COc1ccc2oc(=O)c(C(=O)Nc3cccc(Cl)c3)cc2c1	none
COc1cccc(CN2CCN(S(=O)(=O)c3ccccc3[N+](=O)[O-])CC2)c1OC	MITF inh 53.4 | MITF confirm inactive | AlphaScreen intf2 inactive
CCN(CC)CC(O)CNCc1ccc(Cl)cc1 (stereo unspecified)	MITF inh 53.8 | MITF confirm inactive | AlphaScreen intf2 inactive
Cc1ccc(C(=O)N/C(=C\c2ccco2)C(=O)NCCN2CCCCC2)cc1C	MITF inh 58 | MITF confirm inactive | AlphaScreen intf2 inactive
Cc1ccc(-c2csc3c(=O)n(C)c(SCC(=O)Nc4ccccc4Cl)nc23)cc1	none
CCCc1nc2ccccc2n1C(=O)CCC(=O)O	none
O=C(c1ccccc1[N+](=O)[O-])N1CCN(S(=O)(=O)c2ccc3ccccc3c2)CC1	none
COc1cc(-c2[nH]nc3c2C(c2ccc4c(c2)OCO4)C(C#N)=C(N)O3)cc(OC)c1OC (stereo unspecified)	MITF inh 66 | MITF confirm inactive | AlphaScreen intf2 inactive
COc1ccc(S(=O)(=O)N2CCN(Cc3ccccc3[N+](=O)[O-])CC2)cc1	MITF inh 51 | MITF confirm 36 | AlphaScreen intf2 inactive
COc1ccc(S(=O)(=O)N2CCOCC2)cc1NS(=O)(=O)c1ccc(F)cc1	none
COc1ccccc1-c1ccc2c(c1)C(C)(Cc1csc(C)n1)C(=O)N2 (stereo unspecified)	none
Cc1ccc(C(=O)NC2C(=O)N3C2SC(C)(C)C3C(=O)O)o1 (stereo unspecified)	none
O=C(Nc1cc2ccccc2oc1=O)c1ccc(Br)cc1	none
COc1ccc(CN2CCC(C(=O)N3CCOCC3)CC2)c(OC)c1	MITF inh 56.1 | MITF confirm inactive | AlphaScreen intf2 inactive
CCCC(c1nnnn1Cc1ccco1)N1CCN(c2cccc(Cl)c2)CC1 (stereo unspecified)	none
COc1cc(CN2CCN(Cc3cccc(Cl)c3)CC2)cc(OC)c1OC	MITF inh 69 | MITF confirm inactive | AlphaScreen intf2 inactive
CCC(C)NC(=O)C(=O)Nc1ccccc1C (stereo unspecified)	none
C=CCc1cc(Cl)ccc1OCCNCCN1CCOCC1	MITF inh 76 | MITF confirm inactive | AlphaScreen intf2 inactive
O=C(CON1C(=O)CCC1=O)Nc1cccc2ccccc12	none
C=CCn1c(N2CCC(C(=O)Nc3nnc(CC)s3)CC2)nc2ccccc21	none
O=c1c2cc3ccccc3cc2[nH]c(=S)n1CCc1ccccc1Cl	none
c1cn(-c2ccc(Nc3nccc(NCCN4CCOCC4)n3)cc2)cn1	none
CC1CN(CC(=O)Nc2ccc(F)cc2)CC(C)O1 (stereo unspecified)	MITF inh 55.2 | MITF confirm inactive | AlphaScreen intf2 inactive
Cc1occc1C(=O)N/N=C/C=C/c1ccco1	MITF inh 80.0 | MITF confirm 44.1 | AS interf DR inactive | AlphaScreen intf2 inactive
Cc1ccn2cc(-c3ccc([N+](=O)[O-])cc3)nc2c1	none
COc1ccc(C2CC(c3ccc(Cl)cc3)Nc3ncnn32)c(OC)c1OC (stereo unspecified)	none
Cc1cc(C(=O)CSc2nnc3ccccn23)c(C)n1Cc1ccco1	TEAD-YAP block 61
COc1ccc(N(C(=O)Cc2cccs2)C(C(=O)NC2CCCC2)c2ccncc2)cc1 (stereo unspecified)	none
Cc1ccc([N+](=O)[O-])cc1N1C(=O)C2CC=C(Cl)CC2C1=O (stereo unspecified)	none
COc1cc(-c2ccc(NC(=O)c3cc(C)cc(C)c3)c(OC)c2)ccc1NC(=O)c1cc(C)cc(C)c1	none
CCOc1ccc(NC(=O)COc2c(C)cccc2C)cc1	none
Cc1ccnc(Nc2ccc(NCCNC(=O)c3ccc(F)cc3Cl)nn2)c1	MITF inh 81 | MITF confirm 43 | AlphaScreen intf2 83
CCOC(=O)c1c(-c2ccc(F)cc2)csc1NC(=O)CCN1CCN(CC)CC1	MITF inh 71 | MITF confirm inactive | AlphaScreen intf2 inactive
O=C1CC(N2CCN(c3ccccc3)CC2)C(=O)N1c1ccc(Cl)cc1Cl (stereo unspecified)	none
OC[C@H]1OC([S-])[C@H](O)[C@@H](O)[C@@H]1O.[Au+] (stereo partly specified)	MITF inh 86 | MITF confirm 73 | AS interf DR inactive | AlphaScreen intf2 inactive
CCOC(=O)C1CCCN(CC(=O)c2ccc(F)cc2)C1 (stereo unspecified)	MITF inh 69 | MITF confirm inactive | AlphaScreen intf2 inactive
CCCN(CCC)CCCNC(=O)C(=O)Nc1ccc(C)cc1	none
COc1ccccc1CN1CCC(N2CCCCC2)CC1	MITF inh 70 | MITF confirm inactive | AlphaScreen intf2 inactive
